Screening results: PubChem, National Center for Advancing Translational Sciences (NCATS)
The list is not random: actives were taken first. Their share in the collection is about 9.4%.
Rab9 promoter act: activators of Rab9 promoter. 320,000 tested, 2.8% active. Potency, µM (top dose mostly 9.22 µM), for the others: at the top dose activation, negative = inhibition, most hits filed as activators. Huh7 Rab9 promoter-luciferase reporter, luminescence, 24 h; also: % of control where 0% means no effect; nearly all actives have a fitted effect of over 60% in size
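Cells were plated at 1500 per well in reduced-serum medium with 10% FBS and left 2 h. Compound in DMSO was then added for 24 h at 37 °C. Reporter signal was read by luminescence after 10 min with luciferase detection reagent.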
ELG1 genotox: genotoxicity induction in ELG1-luciferase HEK293T cells; HEK293T ELG1-luciferase reporter, luminescence, 16 h; Potency, µM (top dose mostly 46 µM), without a hit: at the highest dose activity change, positive = activation, hits mostly activators; 330,000 tested, 1.3% active; AID 504466; also: % of control where 0% means no effect; nearly all actives have a fitted effect of over 60% in size
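HEK293T cells expressing luciferase-tagged ELG1 were exposed to compound or DMSO vehicle for 16 hr at 37 °C and 5% CO2. Luciferase activity was then measured with ONE-Glo after 30 min at room temperature.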
SMN2 splice up: SMN2 splice variant enhancement; HEK293 SMN2-luciferase splicing reporter, luminescence, 30-36 h; Potency, µM (series often up to 46.1 µM), without a hit: at the highest dose activity change, positive = activation, hits mostly activators; 210,000 tested, 2.8% active; also: % of control where 0% means no effect; nearly all actives have a fitted effect of over 55% in size
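qHTS luciferase splicing reporter: luminescence rises when SMN2 exon 7 is included in transfected HEK293 cells. Compound exposure lasted 30-36 h at 37C, with 4.5 mM final sodium butyrate as control, followed by a ONE-Glo read.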
FLuc counter: inhibits or activates purified firefly luciferase, miR-21 counter-screen; purified FLuc, Km substrates, luminescence inhibition; P08659; Potency, µM (top dose mostly 57.5 µM), for inactives: at the highest dose activity change, negative = inhibition, actives largely listed as inhibitors; AID 588342; 360,000 tested, 6.9% active;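 also: plate controls were vehicle for no effect and reference inhibitor for full effect; nearly all actives have a fitted effect of over 55% in size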
Target sequence (P08659 whole entry, looked up): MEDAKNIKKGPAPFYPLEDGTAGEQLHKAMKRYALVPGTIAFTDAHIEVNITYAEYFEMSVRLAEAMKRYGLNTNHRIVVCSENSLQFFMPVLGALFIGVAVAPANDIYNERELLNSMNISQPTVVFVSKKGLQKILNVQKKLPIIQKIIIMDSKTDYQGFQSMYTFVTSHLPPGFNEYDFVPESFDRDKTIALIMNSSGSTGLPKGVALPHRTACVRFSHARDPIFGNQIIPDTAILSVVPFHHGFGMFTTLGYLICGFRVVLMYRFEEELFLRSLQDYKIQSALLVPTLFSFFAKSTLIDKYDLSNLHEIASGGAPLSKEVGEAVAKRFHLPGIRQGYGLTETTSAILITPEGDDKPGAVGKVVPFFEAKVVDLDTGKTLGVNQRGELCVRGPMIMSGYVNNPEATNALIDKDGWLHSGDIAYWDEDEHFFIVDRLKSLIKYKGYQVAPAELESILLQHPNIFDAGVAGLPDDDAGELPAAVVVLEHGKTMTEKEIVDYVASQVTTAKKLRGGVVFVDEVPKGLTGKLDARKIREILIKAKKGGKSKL
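Purified P. pyralis luciferase, 10 nM final, with Km-level 10 uM D-luciferin and 10 uM ATP in 50 mM Tris acetate pH 7.5, 10 mM Mg acetate, 0.01% Tween-20, 0.05% BSA; 6-point qHTS titration about 60 µM downward; luminescence read.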
NPC1 prom act: activators of NPC1 promoter. Huh7 NPC1 promoter luciferase reporter, 24 h. Potency, µM (doses to about 9.22 µM), for inactives: at the top dose activation, hits mostly activators. 320,000 tested, 2.4% active; also: % of control where 0% means no effect; nearly all actives have a fitted effect of over 60% in size
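Readout is luciferase luminescence, reflecting NPC1 promoter activation in stably transfected Huh7 cells after 24 h compound exposure at 37 °C in reduced-serum medium with 10% FBS.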
ELG1 repair inh: inhibitors of ELG1-dependent DNA repair in HEK293T cells; HEK293T ELG1-luciferase reporter, luminescence, 16 h; DNA damage induced by 5-fluorouridine; Potency, µM (highest dose often 46.1 µM), without a hit: top-dose activity change, negative = inhibition, usual class: inhibitors; 330,000 tested, 2.3% active; AID 504467; also: % is scaled to controls: 0 for no effect and ±100 for the full control effect; nearly all actives have a fitted effect of over 55% in size
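In this reporter screen, reduction of luminescence relative to DMSO vehicle indicated activity. Compounds and 5-fluorouridine were added together to 2,000 cells per well, incubated for 16 hr at 37 °C, then developed with ONE-Glo.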
The depositor's hits bear a star; ? = inconclusive; . = no result shown; [ ] = dose if it differs, or a comment. Calls follow the shape of the dose curve; as a rule, active = well fitted curve in the direction sought with a large enough effect; inconclusive = small, poorly fitted or top-dose-only effect, or another doubt; inactive = no such curve, though single readings can be large; an effect the other way counts as inactive or inconclusive. Potency is read from the fitted curve at half-maximal effect.

SMILES | Rab9 promoter act | ELG1 genotox | SMN2 splice up | FLuc counter | NPC1 prom act | ELG1 repair inh
C(CCOCC1CO1)COCC1CO1 (centres undefined) | . | . | 26% | . | . | .
NNc1nncn1N | . | . | -14%[9.22 µM] | . | . | .
CCCCCOC(=O)c1ccccc1C(=O)OCCCCC | . | . | 0% | . | . | .
Cc1ccc(N2C(=O)NC(=O)/C(=C/c3ccc(-c4ccc(C(=O)O)c(Cl)c4)o3)C2=O)cc1 | -2% | -11% | 6% | 11µM* | -3% | 4%
c1ccc2sc(NC3=NCCN3)nc2c1 | ? | -4% | ? | ? | ? | ?
c1ccc(CN2CCC3(CCNCC3)CC2)cc1 | . | . | -25% | . | . | .
COC(=O)C1=C(C)NC(C)=C(C(=O)OC)C1c1ccccc1[N+](=O)[O-] | -24%[46.1 µM] | -6% | -59% | -5% | -19%[46.1 µM] | 10µM*
O=C(Oc1ccccc1)c1cc2ccccc2o1 | 0% | 1% | 1% | 9.5µM* | 0% | 24%
O=C1NC(=O)N(c2ccc3c(c2)OCO3)C(=O)/C1=C/c1ccsc1 | -7% | 3% | 19% | 19µM* | -2% | 6%
O=c1oc2ccccc2n1CCCOc1ccccc1 | ? | 18µM* | 11µM* | 19µM* | 29% | ?
COCCNC(=O)c1c(N)n(CCC(C)C)c2nc3ccccc3nc12 | 4% | -9% | -3% | -2% | -2% | 5.8µM*
C[C@H]1COC2=C1C(=O)C(=O)c1c2ccc2c1CCCC2(C)C | 14% | 13% | . | 21µM* | -2% | ?
CC[N+](=O)[O-] | . | . | -5% | . | . | .
CCCCC(=O)Cl | . | . | 5% | . | . | .
O=C(Nc1ccc2c(c1)OCO2)c1cccn(Cc2cccc(F)c2)c1=O | . | . | . | 27µM* | . | .
COC(=O)[C@]1(C)CC[C@@]2(C)CC[C@@]3(C)C4=CC=C5C(=CC(=O)C(O)=C5C)[C@@]4(C)CC[C@@]3(C)C2C1 (some centres undefined) | . | . | -115% | . | . | .
Cc1nc2cc(C(F)(F)F)ccc2n1C1CCN(Cc2nnnn2Cc2ccc3c(c2)OCO3)CC1 | 1% | -32% | -25% | 3% | 5% | 6.5µM*
COc1ccccc1OCCCn1cc(C(=O)c2ccco2)c2ccccc21 | 29% | -18% | -52% | 17µM* | ? | ?
O=C(Nc1ccc(Cl)c(Cl)c1)c1ccco1 | ? | ? | . | 21µM* | ? | ?
O=C(C1CC(c2ccc(F)cc2)=NO1)N1CCC2(CC1)OCCO2 (centres undefined) | ? | 21µM* | -28% | 17µM* | 29% | ?
CC(=O)N1CCN(c2ccc(OC[C@@H]3CO[C@@](Cn4ccnc4)(c4ccc(Cl)cc4Cl)O3)cc2)CC1 | . | . | -46%[20.6 µM] | . | . | .
CCOc1ccc2nc(N3CCC(C(=O)Nc4ccc(Br)cc4F)CC3)sc2c1 | . | . | 13µM* | 15µM* | . | .
O=NN(CCO)CCO | . | . | 1% | . | . | .
C[C@@H]1O[C@@H](O[C@H]2C[C@@H](O)[C@]3(CO)[C@@H]4C(CC[C@]3(O)C2)[C@@]2(O)CC[C@H](C3COC(=O)C3)[C@@]2(C)C[C@H]4O)[C@H](O)[C@H](O)[C@H]1O (some centres undefined) | -38% | -51% | . | 2% | -34% | 1.8µM*
CCOc1ccc(NCc2cccn2-c2nnc(N3CCC(C(=O)NCC(C)c4ccccc4)CC3)s2)cc1 (centres undefined) | . | . | -63% | 0% | . | .
NS(=O)(=O)c1ccc(CCNC(=O)c2ccc(Cl)c(S(=O)(=O)N3CCCCC3)c2)cc1 | . | -8% | . | . | . | 16µM*
CCOC(=O)C(=CNc1ccc(C(O)(C(=O)OCC)C(F)(F)F)cc1C)C(=O)OCC (centres undefined) | 0% | -7% | -28% | 0% | -2% | 18µM*
